Assay results from PubChem BioAssay (EPA / NIEHS).
Activity calls are given as the source filed them. The calls were made as follows, unless noted: active = hit-call score of the fitted dose curve at least 0.9, where 1 is the maximum; inactive = score below 0.9.

Key:
[1] = read-out: Interleukin-1 alpha (IL1a), IL1A (gene 3552); experiment: BSK_LPS_IL1a: BioMAP Diversity Plus: LPS Assay for Interleukin-1 alpha (IL1a) Biomarker Activity (AID 2283080); details: primary human HUVEC with PBMC; actives raise or lower the signal
Procedure, shortened: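 Human umbilical vein endothelial cells co-cultured with PBMC and stimulated with LPS; IL-1a measured by ELISA 24 h after dosing. Bidirectional fitting against DMSO; cytotoxicity checked by SRB staining in parallel cultures.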

[2] = read-out: Monocyte Chemoattractant Protein-1 (MCP1), CCL2 (gene 6347); experiment: BSK_LPS_MCP1: BioMAP Diversity Plus: LPS Assay for Monocyte Chemoattractant Protein-1 (MCP1) Biomarker Activity (AID 2283081); details: primary human HUVEC with PBMC; actives raise or lower the signal
Procedure, shortened: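 Human umbilical vein endothelial cells co-cultured with PBMC, LPS-stimulated; secreted MCP-1 measured by ELISA 24 h after compound addition. Bidirectional curve fitting against DMSO baseline; SRB total-protein staining in parallel cultures for cytotoxicity.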

[3] = BSK_LPS_PGE2: BioMAP Diversity Plus: LPS Assay for Prostaglandin E2 (PGE2) Biomarker Activity (AID 2283082); details: primary human HUVEC with PBMC; actives raise or lower the signal
Procedure, shortened: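 PGE2 release measured by ELISA in an LPS-activated co-culture of human umbilical vein endothelial cells and peripheral blood mononuclear cells, read at 24 h post-dosing. DMSO served as baseline for bidirectional curve fitting.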

[4] = read-out: Macrophage colony-stimulating factor (MCSF), CSF1 (gene 1435); experiment: BSK_LPS_MCSF: BioMAP Diversity Plus: LPS Assay for Macrophage colony-stimulating factor (MCSF) Biomarker Activity (AID 2283083); details: primary human HUVEC with PBMC; actives raise or lower the signal
Procedure, shortened: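 HUVEC–PBMC co-culture, M-CSF measured by ELISA 24 h after chemical dosing. Fitted in both directions relative to DMSO as negative control; overt cytotoxicity assessed by SRB total-protein staining in parallel cultures.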

[5] = read-out: Tissue Factor, F3 (gene 2152); experiment: BSK_LPS_TissueFactor: BioMAP Diversity Plus: LPS Assay for Tissue Factor Biomarker Activity (AID 2283084); details: primary human HUVEC with PBMC; actives raise or lower the signal
Procedure, shortened: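 Human umbilical vein endothelial cells co-cultured with PBMC were dosed with compound. Cell-surface CD142 was measured by ELISA 24 h later. Activity was fitted bidirectionally against DMSO, with SRB total-protein staining in parallel cultures for cytotoxicity.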

[6] = read-out: Tumor necrosis factor (Homo sapiens) (UniProt P01375); experiment: BSK_LPS_TNFa: BioMAP Diversity Plus: LPS Assay for Tumour Necrosis Factor alpha (TNFa) Biomarker Activity (AID 2283085); details: primary human HUVEC with PBMC; actives raise or lower the signal
Procedure, shortened: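 TNFa was quantified by ELISA in LPS-activated co-cultures of human endothelial cells and PBMC, 24 h post-dosing. Both increases and decreases versus DMSO were fitted.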

[7] = read-out: Vascular cell adhesion molecule 1 (VCAM1), VCAM1 (gene 7412); experiment: BSK_LPS_VCAM1: BioMAP Diversity Plus: LPS Assay for Vascular cell adhesion molecule 1 (VCAM1) Biomarker Activity (AID 2283086); details: primary human HUVEC with PBMC; actives raise or lower the signal
Procedure, shortened: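 VCAM-1 quantified by ELISA in an LPS-activated co-culture of human endothelial cells and peripheral blood mononuclear cells, read 24 h post-treatment. Fitted in both directions versus DMSO; parallel SRB staining flags overt cytotoxicity.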

[8] = read-out: CD38, CD38 (gene 952); experiment: BSK_SAg_CD38: BioMAP Diversity Plus: SAg Assay for CD38 Biomarker Activity (AID 2283087); details: primary human HUVEC with PBMC; actives raise or lower the signal
Procedure, shortened: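 CD38 quantified by ELISA (fluorescence) in a superantigen-activated endothelial cell–PBMC co-culture at 24 h post-dose. Activity fitted in both directions relative to DMSO; parallel SRB and Alamar Blue cytotoxicity read-outs.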

[9] = read-out: CD40, CD40 (gene 958); experiment: BSK_SAg_CD40: BioMAP Diversity Plus: SAg Assay for CD40 Biomarker Activity (AID 2283088); details: primary human HUVEC with PBMC; actives raise or lower the signal
Procedure, shortened: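 HUVEC plus PBMC co-culture, superantigen-activated, with CD40 read by ELISA 24 h after dosing. Curves fitted in both directions against DMSO. Overt cytotoxicity checked by parallel SRB total-protein staining.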

[10] = read-out: CD69, CD69 (gene 969); experiment: BSK_SAg_CD69: BioMAP Diversity Plus: SAg Assay for CD69 Biomarker Activity (AID 2283089); details: primary human HUVEC with PBMC; actives raise or lower the signal
Procedure, shortened: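 HUVEC co-cultured with PBMC were dosed with chemical, and CD69 was measured by ELISA with fluorescence read-out 24 h later. Bidirectional curve fitting used DMSO as negative control and activity baseline.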

[11] = read-out: Monocyte Chemoattractant Protein-1 (MCP1), CCL2 (gene 6347); experiment: BSK_SAg_MCP1: BioMAP Diversity Plus: SAg Assay for Monocyte Chemoattractant Protein-1 (MCP1) Biomarker Activity (AID 2283090); details: primary human HUVEC with PBMC; actives raise or lower the signal
Procedure, shortened: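 Values derive from bidirectional fitting of ELISA-measured MCP1 against DMSO controls. Readings were taken 24 h after dosing human vascular endothelial cells co-cultured with peripheral blood mononuclear cells under superantigen stimulation.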

[12] = read-out: E-selectin (Homo sapiens) (UniProt P16581); experiment: BSK_SAg_Eselectin: BioMAP Diversity Plus: SAg Assay for Eselectin Biomarker Activity (AID 2283091); details: primary human HUVEC with PBMC; actives raise or lower the signal
Procedure, shortened: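 Human umbilical vein endothelial cells co-cultured with peripheral blood mononuclear cells, SAg system. E-selectin is measured by ELISA 24 h after dosing and fitted bidirectionally against DMSO. Cytotoxicity is checked by SRB staining of parallel cultures.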

[13] = BSK_SAg_PBMCCytotoxicity: PBMC Cytotoxicity Assessment in the BioMAP Diversity Plus: SAg Assay (AID 2283093); details: primary human HUVEC with PBMC;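 also: PBMC viability measured as Alamar Blue reduction fluorescence at 546/580 nm; fitted both ways against DMSO so a hit may be loss or gain of signal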
Procedure, shortened: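 Alamar Blue reduction (6 h, 546/580 nm) reports PBMC cytotoxicity after 90 h superantigen activation (SEB, TSST-1; 20 ng/mL final each) with 1 h compound pre-treatment. Gain or loss of signal fitted versus DMSO.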

[14] = read-out: Interleukin-8 (IL8), CXCL8 (gene 3576); experiment: BSK_SAg_IL8: BioMAP Diversity Plus: SAg Assay for Interleukin-8 (IL8) Biomarker Activity (AID 2283094); details: primary human HUVEC with PBMC; actives raise or lower the signal
Procedure, shortened: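 ELISA readout of IL-8 from a superantigen-activated endothelial/PBMC primary human co-culture, taken 24 h post-dosing and fitted in both directions against DMSO; parallel SRB total-protein staining flags overt cytotoxicity.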

[15] = BSK_SAg_Proliferation: Cell Proliferation Assessment in the BioMAP Diversity Plus: SAg Assay (AID 2283095); details: primary human HUVEC with PBMC;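 also: relative cell number as total protein by SRB absorbance in sub-confluent culture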
Procedure, shortened: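 Relative cell number in the endothelial cell/PBMC co-culture was quantified at 96 h by SRB staining (0.1% SRB, 10% TCA fixation, read at 560 nm). Curves were fitted in both directions relative to DMSO baseline.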

[16] = BSK_SAg_SRB: Viability Assessment in the BioMAP Diversity Plus: SAg Assay (AID 2283096); details: primary human HUVEC with PBMC;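 also: cells read one day after compound addition; hits may be either gain or loss of signal compared with DMSO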
Procedure, shortened: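 This overt-cytotoxicity endpoint quantifies protein in human endothelial/PBMC co-cultures at 24 h using SRB absorbance (560 nm) after trichloroacetic acid fixation. Values reflect signal change from the DMSO negative control, fitted bidirectionally.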

[17] = target: human CYP2D6, CYP2D6 (gene 1565) (UniProt P10635); experiment: NVS_ADME_hCYP2D6: NovaScreen (NVS) CYP450-related Enzyme Activity (ADME) Assay for human CYP2D6 (AID 2283107; active = hit-call score of the fitted dose curve at least 0.9, where 1 is the maximum)
Procedure, shortened: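 Cell-free assay using recombinant human CYP2D6 expressed in insect cells, with a fluorogenic substrate read after 1 h. Primary screen in duplicate at 10 uM; actives followed up in concentration series. Loss of signal fitted relative to acetonitrile.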

Measured: AC50

Chain of Tumor necrosis factor (Homo sapiens) (P01375 whole entry, looked up): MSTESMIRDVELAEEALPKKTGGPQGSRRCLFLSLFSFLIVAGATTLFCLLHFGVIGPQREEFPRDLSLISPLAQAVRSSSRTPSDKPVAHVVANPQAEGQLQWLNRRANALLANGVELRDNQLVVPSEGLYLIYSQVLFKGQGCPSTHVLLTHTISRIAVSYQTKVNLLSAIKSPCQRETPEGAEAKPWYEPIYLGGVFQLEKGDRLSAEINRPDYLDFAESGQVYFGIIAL
Chain of E-selectin (Homo sapiens) (P16581 whole entry, looked up): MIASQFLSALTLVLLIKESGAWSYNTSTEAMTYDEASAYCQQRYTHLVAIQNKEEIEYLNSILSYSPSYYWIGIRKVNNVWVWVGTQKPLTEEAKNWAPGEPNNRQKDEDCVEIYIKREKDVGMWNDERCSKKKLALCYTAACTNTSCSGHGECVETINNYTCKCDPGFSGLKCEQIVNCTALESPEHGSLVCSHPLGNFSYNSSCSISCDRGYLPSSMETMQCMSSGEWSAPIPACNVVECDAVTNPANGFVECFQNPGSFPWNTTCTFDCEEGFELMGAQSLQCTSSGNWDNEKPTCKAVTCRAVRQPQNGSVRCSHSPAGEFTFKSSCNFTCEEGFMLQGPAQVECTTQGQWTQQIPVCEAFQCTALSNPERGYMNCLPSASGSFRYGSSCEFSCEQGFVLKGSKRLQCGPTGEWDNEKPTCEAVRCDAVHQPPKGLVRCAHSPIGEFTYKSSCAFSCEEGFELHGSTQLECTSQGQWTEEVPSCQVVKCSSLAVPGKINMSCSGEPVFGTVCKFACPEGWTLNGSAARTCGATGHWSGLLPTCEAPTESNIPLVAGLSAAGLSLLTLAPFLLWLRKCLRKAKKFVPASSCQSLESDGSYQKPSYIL
Chain of human CYP2D6, CYP2D6 (gene 1565) (P10635 whole entry, looked up): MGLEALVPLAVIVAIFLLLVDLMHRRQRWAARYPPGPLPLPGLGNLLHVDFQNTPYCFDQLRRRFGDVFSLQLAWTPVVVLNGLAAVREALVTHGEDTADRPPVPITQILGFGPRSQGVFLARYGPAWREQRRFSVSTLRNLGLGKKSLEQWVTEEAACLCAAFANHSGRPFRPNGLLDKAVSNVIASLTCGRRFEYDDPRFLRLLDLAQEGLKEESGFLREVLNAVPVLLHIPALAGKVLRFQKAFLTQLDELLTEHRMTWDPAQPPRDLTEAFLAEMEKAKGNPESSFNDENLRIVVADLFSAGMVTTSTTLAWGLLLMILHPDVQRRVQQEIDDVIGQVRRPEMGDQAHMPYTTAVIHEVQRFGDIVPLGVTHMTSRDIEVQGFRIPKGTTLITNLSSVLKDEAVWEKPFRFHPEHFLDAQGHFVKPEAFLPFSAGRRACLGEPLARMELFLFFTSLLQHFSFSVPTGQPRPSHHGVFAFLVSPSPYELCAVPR

O=Nc1ccc(O)cc1
inactive: [1] | [2] | [3] | [4] | [5] | [6] | [7] | [8] | [9] | [10] | [11] | [12] | [13] | [14] | [15] | [16]
active: [17] 3.79 µM

O=c1c2ccccc2oc2ccccc12
inactive: [1] | [2] | [3] | [4] | [5] | [6] | [7] | [8] | [9] | [10] | [11] | [12] | [13] | [14] | [15] | [16]

C=C[Si](OC(C)=O)(OC(C)=O)OC(C)=O
inactive: [1] | [2] | [3] | [4] | [5] | [6] | [7] | [8] | [9] | [10] | [11] | [12] | [13] | [14] | [15] | [16]

CO[Si](OC)(OC)c1ccccc1
inactive: [1] | [2] | [3] | [4] | [5] | [6] | [7] | [8] | [9] | [10] | [11] | [12] | [13] | [14] | [15] | [16]

CC(C)C(=O)C(C)C
inactive: [1] | [2] | [3] | [4] | [5] | [6] | [7] | [8] | [9] | [10] | [11] | [12] | [13] | [14] | [15] | [16]

CCCCNc1ccc(NCCCC)c2c1C(=O)c1ccccc1C2=O
inactive: [1] | [2] | [3] | [4] | [5] | [6] | [7] | [8] | [9] | [10] | [11] | [12] | [13] | [14] | [15] | [16]

CCO[Si](CCCN=C=O)(OCC)OCC
inactive: [1] | [2] | [3] | [4] | [5] | [6] | [7] | [8] | [9] | [10] | [11] | [12] | [13] | [14] | [15] | [16]
